# Test results published in PubChem BioAssay (NCATS).
# Results filed as inconclusive are left out. A number with no mark means an inactive call. Calls of active or inactive are those of the source. The call rests on the fitted dose curve; in most records, active means well fitted curve in the direction sought with a large enough effect; inconclusive means small, poorly fitted or top-dose-only effect, or another doubt; inactive means no such curve, though single readings can be large; an effect the other way counts as inactive or inconclusive.
# Key:
# [1] = test system: Tov112D; experiment: Primary qHTS to identify gynecologic anti-cancer compounds using libraries of approved drugs and bioactive compounds (AID 1345084); conditions: Gynecologic cancer cell panel viability, ATPlite luminescence, 48 h; series mostly up to 57.5 µM; further: nearly all actives have a fitted effect of over 55% in size
# Procedure, shortened: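 ATP-based viability (ATPlite), 1,000 cells/well, 16 h pre-incubation, 48 h compound at 37 C, 5% CO2, 15 min RT before read.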
# [2] = Drug repurposing screens with cells derived from glioblastoma tumor samples (AID 1345199); conditions: GBM patient neurospheres viability, ATP luminescence, 48 h; further: nearly all actives have a fitted effect of over 40% in size
# Procedure, shortened: (§1)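 Four patient lines of CD133+ GBM neurospheres were screened at several concentrations; hits were retested in those lines plus three slower-growing GBM lines, using 48-hour treatment and ATP-based viability.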
# [3] = test system: astro; experiment: as above; conditions: viability, ATP luminescence, 48 h; series mostly up to 45.9 µM
# Procedure, shortened: as §1
# [4] = at 46.1 µM (top of the series), tumour line C
# [5] = at 45.9 µM (top of the series), tumour line B
# [6] = at 45.9 µM (top of the series), tumour line D
# [7] = at 46 µM (top of the series), tumour line A
# On the % scale 0 is the no-effect control and ±100 the full control effect; potency means the concentration at half of the fitted maximal effect.
smiles,measurement,setting,value
O=C(OCC(O)CO)c1ccccc1Nc1ccnc2c(C(F)(F)F)cccc12 (stereo not given),Potency,[1],inactive
CCCCCCn1c(=O)c2c(ncn2C)n(C)c1=O,Potency,[1],inactive
Nc1ccc(C(=O)OCC(O)CO)cc1 (stereo not given),Potency,[1],inactive
CC(C)C[C@@H]1[C@H](c2ccccc2)OC(=O)N1CCCN1CCCCCC1,Potency,[1],inactive
CN1CCCN(C(c2ccccc2)c2ccc(Cl)cc2)CC1 (stereo not given),Potency,[1],31.6 µM (active)
same,"activity, negative = cell killing",[2]; [4],-12.3%
same,Potency,[2]; tumour line A,4.47 µM (active)
same,Potency,[2]; tumour line B,35.5 µM (active)
same,Potency,[2]; tumour line D,20 µM (active)
CO[C@@]1(NC(=O)CSC[C@@H](N)C(=O)O)C(=O)N2C(C(=O)O)=C(CSc3nnnn3C)CS[C@@H]21,Potency,[1],inactive
same,"activity, negative = cell killing",[2]; [5],-3.3%
same,"activity, negative = cell killing",[2]; [6],-19.7%
same,"activity, negative = cell killing",[2]; [7],-20.1%
same,"activity, negative = cell killing",[2]; [4],-4.96%
same,Potency,[3],inactive
O=C(O)c1[nH]n(-c2ccc(S(=O)(=O)O)cc2)c(=O)c1N=Nc1ccc(S(=O)(=O)O)cc1,Potency,[1],inactive
same,"activity, negative = cell killing",[2]; [5],1.15%
same,"activity, negative = cell killing",[2]; [6],-22.4%
same,"activity, negative = cell killing",[2]; [4],-16.3%
same,Potency,[2]; tumour line A,28.2 µM (active)
same,Potency,[3],inactive
CC(C)OC(=O)c1cc2c(OCC(O)CNC(C)(C)C)cccc2[nH]1 (stereo not given),Potency,[1],inactive
same,"activity, negative = cell killing",[2]; [5],-15.9%
same,Potency,[2]; tumour line A,11.2 µM (active)
same,Potency,[2]; tumour line D,22.4 µM (active)
CC1CN(c2cc3c(cc2F)c(=O)c(C(=O)O)cn3-c2ccc(F)cc2F)CCN1 (stereo not given),"activity change, negative = cytotoxicity",[1],-5.84% [at 6.55 µM]
same,"activity, negative = cell killing",[2]; [5],-0.773%
same,"activity, negative = cell killing",[2]; [6],-11%
same,"activity, negative = cell killing",[2]; [7],-6.24%
same,"activity, negative = cell killing",[2]; [4],-10.7%
same,Potency,[3],inactive
CCOc1ncc(F)c(=O)[nH]1,Potency,[1],inactive
O=C(OCCN1CCOCC1)c1cccnc1Nc1cccc(C(F)(F)F)c1,Potency,[1],inactive
OC(CCCN1CCCCC1)(c1ccccc1)c1ccccc1,Potency,[1],inactive
same,"activity, negative = cell killing",[2]; [5],9.15%
same,"activity, negative = cell killing",[2]; [6],-27.2%
same,"activity, negative = cell killing",[2]; [4],-3.12%
same,Potency,[2]; tumour line A,11.2 µM (active)
same,Potency,[3],inactive
O=C(Oc1ccccc1)c1cccc(C(=O)Oc2ccccc2)c1,Potency,[1],inactive
same,"activity, negative = cell killing","[2]; at 91.6 µM (top of the series), tumour line A",-20.2%
same,"activity, negative = cell killing","[2]; at 91.6 µM (top of the series), tumour line B",-23.3%
same,"activity, negative = cell killing","[2]; at 91.6 µM (top of the series), tumour line D",-9.21%
same,"activity, negative = cell killing","[2]; at 99.2 µM (top of the series), tumour line C",1.54%
same,Potency,[3],inactive
O=C1OC2(c3ccccc31)c1cc(I)c(O)c(I)c1Oc1c2cc(I)c(O)c1I,Potency,[1],inactive
same,"activity, negative = cell killing",[2]; [5],-23.6%
same,Potency,[2]; tumour line A,11.2 µM (active)
CC(=O)OCC(=O)[C@@]1(O)[C@H](OC(C)=O)C[C@H]2[C@@H]3CCC4=CC(=O)C=C[C@]4(C)[C@@]3(F)[C@@H](O)C[C@@]21C,Potency,[1],inactive
same,"activity, negative = cell killing",[2]; [5],-11.4%
same,"activity, negative = cell killing",[2]; [6],-13%
same,"activity, negative = cell killing",[2]; [7],-9.78%
same,"activity, negative = cell killing",[2]; [4],-2.85%
same,Potency,[3],inactive
CC(=O)OCC[N+](C)(C)C,Potency,[1],inactive
same,"activity, negative = cell killing",[2]; [5],-0.685%
same,"activity, negative = cell killing",[2]; [6],1.13%
same,"activity, negative = cell killing",[2]; [7],-13.5%
same,"activity, negative = cell killing",[2]; [4],18%
same,Potency,[3],inactive
CC(NN)c1ccccc1 (stereo not given),Potency,[1],inactive
same,"activity, negative = cell killing",[2]; [5],-17.4%
same,"activity, negative = cell killing",[2]; [6],-5.52%
same,"activity, negative = cell killing",[2]; [7],-23.7%
same,"activity, negative = cell killing",[2]; [4],-0.872%
same,Potency,[3],inactive
O=C(OCC(COC(=O)c1cccnc1)(COC(=O)c1cccnc1)COC(=O)c1cccnc1)c1cccnc1,Potency,[1],inactive
same,"activity, negative = cell killing",[2]; [5],-3.98%
same,"activity, negative = cell killing",[2]; [6],3.04%
same,"activity, negative = cell killing",[2]; [4],-10.2%
same,Potency,[2]; tumour line A,14.1 µM (active)
same,Potency,[3],inactive
OCCc1ccccc1,Potency,[1],inactive
same,"activity, negative = cell killing",[2]; [5],-16.7%
same,"activity, negative = cell killing",[2]; [6],-5.39%
same,"activity, negative = cell killing",[2]; [7],-18.5%
same,"activity, negative = cell killing",[2]; [4],13.1%
same,Potency,[3],inactive
Cc1ccc(C(=O)Oc2ccc(C(O)CNC(C)(C)C)cc2OC(=O)c2ccc(C)cc2)cc1 (stereo not given),Potency,[1],inactive
O=C(CCCl)NCc1ccccc1,Potency,[1],inactive
CC(=O)OCC(=O)[C@@]1(O)CCC2C3CCC4=CC(=O)CC[C@]4(C)C3[C@@H](O)C[C@@]21C (stereo not given in full),Potency,[1],inactive
same,"activity, negative = cell killing",[2]; [5],-6.98%
same,"activity, negative = cell killing",[2]; [6],-11.4%
same,"activity, negative = cell killing",[2]; [7],-11.4%
same,"activity, negative = cell killing",[2]; [4],20.9%
same,Potency,[3],inactive
CCOC(=O)N1CCC(Nc2ccc(Cl)cc2N)CC1,Potency,[1],inactive
CCCCCC(=O)O[C@]1(C(C)=O)CC[C@H]2[C@@H]3CCC4=CC(=O)CC[C@]4(C)[C@H]3CC[C@@]21C,Potency,[1],inactive
C[C@H]1NCc2cc(-c3ccc4c(=O)c(C(=O)O)cn(C5CC5)c4c3OC(F)F)ccc21,Potency,[1],inactive
same,"activity, negative = cell killing",[2]; [5],3.7%
same,"activity, negative = cell killing",[2]; [6],27.3%
same,"activity, negative = cell killing",[2]; [7],-27.3%
same,"activity, negative = cell killing",[2]; [4],-18%
same,Potency,[3],inactive
COc1ccccc1OCC1CNC(=O)O1 (stereo not given),Potency,[1],inactive
same,"activity, negative = cell killing",[2]; [5],-0.636%
same,"activity, negative = cell killing",[2]; [6],-0.575%
same,"activity, negative = cell killing",[2]; [7],-28.8%
same,"activity, negative = cell killing",[2]; [4],4.79%
same,Potency,[3],inactive
O=C(O)[C@H](O)[C@@H](O)[C@H](O[C@@H]1O[C@H](CO)[C@H](O)[C@H](O)[C@H]1O)[C@H](O)CO,Potency,[1],inactive
same,"activity, negative = cell killing","[2]; at 20 µM (top of the series), tumour line C",-12.3%
same,"activity, negative = cell killing","[2]; at 21.2 µM (top of the series), tumour line B",-2.57%
same,"activity, negative = cell killing","[2]; at 21.2 µM (top of the series), tumour line D",-4.25%
same,"activity, negative = cell killing","[2]; at 21.3 µM (top of the series), tumour line A",-22.9%
same,Potency,[3],inactive
CC(C)C(=O)OCc1cccc(OC(=O)[C@@H]2N3C(=O)[C@@H](NC(=O)Cc4ccccc4)[C@H]3SC2(C)C)c1,Potency,[1],inactive
CN(C)CCOC(c1ccccc1)c1ccc(Br)cc1 (stereo not given),Potency,[1],inactive
O=C(CO)[C@@H](O)[C@H](O)[C@@H](O)CO,Potency,[1],inactive
same,"activity, negative = cell killing",[2]; [5],4.08%
same,"activity, negative = cell killing",[2]; [6],-8.89%
same,"activity, negative = cell killing",[2]; [7],-12.2%
same,"activity, negative = cell killing",[2]; [4],8.07%
same,Potency,[3],inactive
CC(C)(C)C(=O)OCOC(=O)C1N2C(=O)CC2S(=O)(=O)C1(C)C (stereo not given),Potency,[1],inactive
same,"activity, negative = cell killing",[2]; [5],-8.27%
same,"activity, negative = cell killing",[2]; [6],-8.54%
same,"activity, negative = cell killing",[2]; [7],-19.2%
same,"activity, negative = cell killing",[2]; [4],-11.5%
same,Potency,[3],inactive
